Screening data deposited in PubChem BioAssay by National Center for Advancing Translational Sciences (NCATS).
Only some compounds are listed: those with a hit (about 10% of all), similar ones and a draw of the others.
G9a block: G9a (human) methyltransferase inhibition. Q96KQ7. G9a H3K9 monomethylation, AlphaScreen, 2 h. Potency, µM (top dose mostly 102 µM), without a hit: at the top dose activity, negative = inhibition, hits mostly inhibitors. 350,000 tested, 8.8% active. AID 504332; note: % is set by controls: 0 for no effect and ±100 for the full control effect; nearly all actives have a fitted effect of over 75% in size
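G9a (20 nM) was preincubated 15 min with compound, then reacted 2 h at room temperature with 500 nM biotin-H3K9 peptide and 20 µM SAM. Monomethyl-H3K9 detected by AlphaScreen using anti-H3K9me1 antibody.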
GLS inh: inhibitors of human glutaminase (GLS). O94925. GLS enzymatic activity, qHTS titration. Potency, µM (titrated, usually from 45.5 µM), for inactives: at the top dose activity change, negative = inhibition, usual class: inhibitors. 410,000 tested, 0.21% active. AID 624170; note: % is set by controls: 0 for no effect and ±100 for the full control effect
Target sequence (O94925 whole entry, looked up): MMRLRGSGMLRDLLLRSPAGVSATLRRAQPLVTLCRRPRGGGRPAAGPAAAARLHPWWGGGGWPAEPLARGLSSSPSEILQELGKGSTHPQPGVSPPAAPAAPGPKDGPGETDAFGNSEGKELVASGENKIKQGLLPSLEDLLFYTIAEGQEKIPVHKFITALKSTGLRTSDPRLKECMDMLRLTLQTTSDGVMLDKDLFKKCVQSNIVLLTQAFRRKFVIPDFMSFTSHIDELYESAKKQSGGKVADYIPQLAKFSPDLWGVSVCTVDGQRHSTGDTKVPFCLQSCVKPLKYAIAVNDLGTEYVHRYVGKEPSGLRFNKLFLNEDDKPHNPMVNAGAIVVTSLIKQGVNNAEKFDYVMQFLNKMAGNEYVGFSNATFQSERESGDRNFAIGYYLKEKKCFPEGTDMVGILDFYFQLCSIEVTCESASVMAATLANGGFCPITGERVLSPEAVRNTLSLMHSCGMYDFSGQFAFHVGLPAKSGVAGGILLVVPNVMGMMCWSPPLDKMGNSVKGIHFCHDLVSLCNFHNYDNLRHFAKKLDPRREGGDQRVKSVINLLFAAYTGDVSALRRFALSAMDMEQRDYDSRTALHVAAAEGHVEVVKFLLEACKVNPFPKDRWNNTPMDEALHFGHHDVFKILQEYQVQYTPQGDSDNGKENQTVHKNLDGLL
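Human kidney-isoform GLS in 45 mM KH2PO4 pH 8.2, 0.02% Tween-20, with compound, started with 1mM L-Glutamine (added stock). Glutamate oxidase/HRP/Amplex red coupled fluorescence read at start and after 30 min at RT.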
HP1b binding inh: inhibitors of HP1-beta chromodomain binding to methylated histone tails. P83916. 390,000 tested, 0.56% active. Potency, µM (top dose mostly 114 µM), without a hit: top-dose activity change, negative = inhibition, most hits filed as inhibitors. AlphaScreen HP1-beta / biotin-H3K9me3 peptide binding; note: nearly all actives have a fitted effect of over 70% in size
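AlphaScreen: HP1-beta (50 nM) preformed 30 min with biotin-H3(1-18)K9me3 peptide (50 nM) in PBS pH 7.4, 0.01% Tween-20. Compound added for 30 min at RT, then streptavidin donor/nickel chelate acceptor beads (10 ug/mL) for 30 min.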
JMJD2A Tudor inh: blocks the human JMJD2A Tudor domain | AlphaScreen JMJD2A-Tudor / H3K4me3 peptide binding | Potency, µM (titrated, usually from 114 µM), for inactives: at the highest dose activity change, negative = inhibition, actives largely listed as inhibitors | 390,000 tested, 4.4% active | AID 504339; note: % is set by controls: 0 for no effect and ±100 for the full control effect; nearly all actives have a fitted effect of over 50% in size
BAZ2B block: blocks human BAZ2B; Q9UIF8; AlphaScreen BAZ2B-H3K14Ac peptide displacement; Potency, µM (top dose mostly 114 µM), inactives show top-dose activity change, negative = inhibition, hits mostly inhibitors; 360,000 tested, 4.4% active; AID 504333; note: % is set by controls: 0 for no effect and ±100 for the full control effect; nearly all actives have a fitted effect of over 60% in size
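Protein-peptide AlphaScreen: BAZ2B 50 nM, b-H3K14Ac 50 nM, 1x PBS pH 7.4 + 0.01% Tween-20. Preincubation 30 min RT; cpd 30 min RT (top 110 uM); beads 20 min RT, light-protected.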
An asterisk follows results filed as active; [ ] = another dose, or the depositor's remark. Calls come from the whole dose curve; as a rule, active = well fitted curve in the direction sought with a large enough effect; inconclusive = small, poorly fitted or top-dose-only effect, or another doubt; inactive = no such curve, though single readings can be large; an effect the other way counts as inactive or inconclusive. Potency is the fitted concentration of half-maximal effect.

How did CCCC(C)c1nnc(NC(=O)c2cc(C(=O)OC)cc([N+](=O)[O-])c2)s1 (centres undefined) do in these assays?
G9a block: 8.9µM*; GLS inh: -16%; HP1b binding inh: -59%; JMJD2A Tudor inh: inconclusive; BAZ2B block: -6%

What do the screens show for `Cc1cc(C)n(CC(=O)N/N=C/c2cc([N+](=O)[O-])ccc2O)n1`?
G9a block: -14%; GLS inh: -5%; HP1b binding inh: 32%; JMJD2A Tudor inh: inconclusive; BAZ2B block: 40µM*

How did O=C(COC(=O)c1ccc2ncsc2c1)Nc1cc(Cl)ccc1F do in these assays?
G9a block: -31%; GLS inh: -2%; HP1b binding inh: 34%; JMJD2A Tudor inh: -2%; BAZ2B block: -5%

Results for Cc1ccc(N2C(=O)NC3(CCCCC3)C2=O)cc1 ?
G9a block: 21%; GLS inh: -5%; HP1b binding inh: 29%; JMJD2A Tudor inh: 2%; BAZ2B block: 1%

What do the screens show for `CCOc1cc(C(=O)OC(C(=O)NC(=O)NC)c2ccccc2)ccc1OCC(=O)N1CCOCC1` (centres undefined)?
GLS inh: 1%; HP1b binding inh: 13%; JMJD2A Tudor inh: -5%

Results for Cc1ccc(C)c(NC(=O)CCC(=O)N/N=C/c2cccnc2)c1 ?
G9a block: 18%[0.501 µM]; GLS inh: -18%; HP1b binding inh: 49%; JMJD2A Tudor inh: -1%; BAZ2B block: -6%

Results for C=CCn1c(Cc2c[nH]c3ccccc23)n[nH]c1=S ?
G9a block: 6.3µM*; GLS inh: -18%; HP1b binding inh: -4%; JMJD2A Tudor inh: 8.9µM*; BAZ2B block: -7%

Results for Cc1cc(-c2ccc([N+](=O)[O-])cc2)cc(C)n1 ?
GLS inh: -6%; HP1b binding inh: 1%; JMJD2A Tudor inh: -22%

What do the screens show for `Cc1ccc(S(=O)(=O)N2CCC(c3ccncc3)CC2)c(C)c1`?
G9a block: -6%[59 µM]; GLS inh: -6%; HP1b binding inh: 13%; JMJD2A Tudor inh: -14%; BAZ2B block: -16%

How did Cn1c(=O)n(CCOc2ccc([N+](=O)[O-])cc2)c2ccccc21 do in these assays?
G9a block: -7%[12.7 µM]; GLS inh: -10%; HP1b binding inh: 14%; JMJD2A Tudor inh: -18%; BAZ2B block: -8%

What do the screens show for `N#CC1=C(N)SC2(CCCCC2)SC1c1ccccc1` (centres undefined)?
G9a block: 7.9µM*; GLS inh: 12%; HP1b binding inh: -12%; JMJD2A Tudor inh: inconclusive; BAZ2B block: -34%

What do the screens show for `Cc1ccc(Cn2c(SCc3cccnc3)nc3c2c(=O)n(C)c(=O)n3C)cc1`?
G9a block: -3%[59 µM]; GLS inh: 4%; HP1b binding inh: 18%; JMJD2A Tudor inh: -18%; BAZ2B block: -8%

Results for C(=C\c1ccco1)/c1ccc2ccccc2n1 ?
GLS inh: 1%; HP1b binding inh: inconclusive; JMJD2A Tudor inh: -5%; BAZ2B block: 40µM*

Results for COc1ccc(C(=O)c2sc(Nc3cc(Cl)ccc3C)nc2N)cc1OC ?
G9a block: -48%[59 µM]; GLS inh: 2%; HP1b binding inh: -21%; JMJD2A Tudor inh: 22µM*; BAZ2B block: inconclusive

Results for CCCCn1c(N)c(N(CCC(C)C)C(=O)c2ccc(N3CCCC3=O)cc2)c(=O)[nH]c1=O ?
G9a block: 35µM*; GLS inh: -3%; HP1b binding inh: 26%; JMJD2A Tudor inh: 3%; BAZ2B block: 7%

Results for COc1ccccc1NC(=O)CN1CCCCCC1 ?
G9a block: 17%; GLS inh: 6%; HP1b binding inh: 13%; JMJD2A Tudor inh: -8%; BAZ2B block: -2%

How did CC(COc1cccc2ccccc12)CN1CCN(C)CC1 (centres undefined) do in these assays?
G9a block: 45µM*; GLS inh: -6%; HP1b binding inh: 19%; JMJD2A Tudor inh: -19%; BAZ2B block: 4%

What do the screens show for `CC(C)Oc1ccc(C(=O)Nc2ccc(N(C)C)cc2)cc1`?
G9a block: 3.5µM*; GLS inh: 4%; HP1b binding inh: -19%; JMJD2A Tudor inh: inconclusive; BAZ2B block: 12%

What do the screens show for `CN(C)c1ccc(/C=C(/NC(=O)c2ccccc2Cl)C(=O)NCCN2CCOCC2)cc1`?
G9a block: -48%[59 µM]; GLS inh: 2%; HP1b binding inh: 29%; JMJD2A Tudor inh: -15%; BAZ2B block: -27%

How did Clc1ss/c(=N\c2ccccn2)c1Cl do in these assays?
G9a block: 1.8µM*; GLS inh: 0%; HP1b binding inh: 18%; JMJD2A Tudor inh: -11%; BAZ2B block: 40µM*

Results for O=C(O)c1ccccc1C(=O)N1N=C2/C(=C/c3cccc([N+](=O)[O-])c3)CCCC2C1c1cccc([N+](=O)[O-])c1 (centres undefined) ?
G9a block: 50µM*; GLS inh: -9%; HP1b binding inh: -5%; JMJD2A Tudor inh: inconclusive; BAZ2B block: 45µM*

How did O=C(COC(=O)c1ccc2ccccc2n1)Nc1ncc(C(F)(F)F)cc1Cl do in these assays?
G9a block: 45µM*; GLS inh: -1%; HP1b binding inh: 30%; JMJD2A Tudor inh: -10%; BAZ2B block: -1%

How did COc1cccc(-c2nnc(NC(=O)c3ccc4ncsc4c3)o2)c1 do in these assays?
G9a block: inconclusive; GLS inh: 1%; HP1b binding inh: 25%; JMJD2A Tudor inh: -20%; BAZ2B block: 79µM*

Results for O=C1C=C(c2ccccc2Oc2ccccc2)C[C@@H](c2ccc(F)cc2)C1 ?
GLS inh: -1%

Results for O=C(COC(=O)CSc1cccc2cccc(Cl)c12)Nc1ncc(C(F)(F)F)cc1Cl ?
G9a block: inconclusive; GLS inh: -1%; HP1b binding inh: -5%; JMJD2A Tudor inh: -35%; BAZ2B block: 50µM*

Results for COc1ccc(NC(=O)C2CCCO2)cc1 (centres undefined) ?
G9a block: 1%[59 µM]; GLS inh: 2%; HP1b binding inh: 60%; JMJD2A Tudor inh: -12%; BAZ2B block: 1%

What do the screens show for `O=C1C(c2ccc(F)cc2)N(CCc2ccccc2)C(=O)CN1C1CCCCCC1` (centres undefined)?
G9a block: 8%[59 µM]; GLS inh: 1%; HP1b binding inh: 21%; JMJD2A Tudor inh: -4%; BAZ2B block: -1%

Results for S=c1[nH]c2ccccc2n1CCOc1ccccc1 ?
GLS inh: -10%; HP1b binding inh: -24%; JMJD2A Tudor inh: inconclusive; BAZ2B block: 12%

Results for COc1ccc(OC)c(S(=O)(=O)N2CCN(c3ccc(F)cc3)CC2)c1 ?
G9a block: 1%[59 µM]; GLS inh: 5%; HP1b binding inh: 30%; JMJD2A Tudor inh: -26%; BAZ2B block: -29%

Results for COc1ccc(CNc2ccc(N3CCN(C(C)=O)CC3)cc2)cc1OC ?
GLS inh: -4%; HP1b binding inh: 30%; JMJD2A Tudor inh: -17%

Results for COc1ccc(OC)c(NC(=O)NNC(=O)c2cc3occc3[nH]2)c1 ?
G9a block: 50µM*; GLS inh: 47%; HP1b binding inh: 54%; JMJD2A Tudor inh: 2%; BAZ2B block: inconclusive

What do the screens show for `O=C1N(Cc2ccccc2)CC2(Br)COCOC12O` (centres undefined)?
GLS inh: -5%; HP1b binding inh: 7.1µM*; JMJD2A Tudor inh: 3.5µM*
